Source: PubChem BioAssay (NCATS)
Inconclusive results are not listed. Activity calls are given as the source filed them. The call rests on the fitted dose curve; in most records, active means well fitted inhibition curve with a large enough effect; inconclusive means small, poorly fitted or top-dose-only effect; inactive means no such curve, though single readings can be large or run the other way.

Assay: qHTS Screen of the MIPE 4.0 Collection Against Ewings Sarcoma (RDES) (AID 1259252); further: nearly all actives have a fitted effect of over 35% in size;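 on viability (percent of control): 100% = DMSO-treated cells and 0% = medium-only wells without cells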
Conditions: RD-ES Ewing sarcoma viability, CellTiter-Glo, 48 h; series mostly up to 45.8 µM; viability (percent of control): at the top concentration
Method in brief: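 Cells plated in serum-containing RPMI (5% FBS) and treated with compound dilutions for 48 h. Readout luminescent viability; normalization relied on vehicle (no inhibition) and media-only columns (full inhibition).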
Potency means the concentration at half of the fitted maximal effect.

| SMILES | viability (percent of control) | Potency |
| --- | --- | --- |
| CC(=O)OCC1=C(C(=O)O)N2C(=O)[C@@H](N)[C@@H]2SC1 | 126% (inactive) | – |
| CN[C@@H]1Cc2cccc3[nH]c(=O)n(c23)C1 | 122% (inactive) | – |
| COc1ccc2c(c1)[C@]13CCCCC1C(C2)N(C)CC3 (stereo not given in full) | 113% (inactive) | – |
| C[C@H]([C@H](O)CCC(C)(C)O)[C@H]1CC[C@@]2(O)C3=CC(=O)[C@@H]4C[C@@H](O)[C@@H](O)C[C@]4(C)[C@@H]3CC[C@]12C | 124% (inactive) | – |
| COC(=O)[C@@H](N)CCCN=C(N)N[N+](=O)[O-] | 110% (inactive) | – |
| C[C@@H]1CC[C@@]2(OC1)O[C@H]1C[C@H]3[C@@H]4CC=C5C[C@@H](O[C@@H]6O[C@H](CO)[C@@H](O[C@@H]7O[C@@H](C)[C@H](O)[C@@H](O)[C@@H]7O)[C@H](O)[C@@H]6O[C@@H]6O[C@@H](C)[C@H](O)[C@@H](O)[C@@H]6O)CC[C@]5(C)[C@@H]4CC[C@]3(C)[C@@H]1[C@H]2C | – | 4.18 µM (active) |
| C[C@]12Cc3cn[nH]c3C[C@@H]1CC[C@@H]1[C@H]2CC[C@@]2(C)[C@H]1CC[C@]2(C)O | – | 2.96 µM (active) |
| C[C@@H]1CC[C@H]2[C@@H](C)C(=O)O[C@@H]3O[C@@]4(C)CC[C@H]1[C@]32OO4 | – | 18.7 µM (active) |
| COC[C@H]1OC(=O)c2coc3c2[C@@]1(C)C1=C(C3=O)[C@@H]2CC[C@H](O)[C@@]2(C)C[C@@H]1OC(C)=O | – | 5.9 µM (active) |
| C[C@]12CC[C@@H]3[C@@H](CCC4=CC(=O)CC[C@@H]43)[C@@H]1CC[C@@H]2OC(=O)CCc1ccccc1 | 119% (inactive) | – |
| COc1cc([C@@H]2c3cc4c(cc3[C@@H](O)C3COC(=O)C32)OCO4)cc(OC)c1O (stereo not given in full) | – | 0.0235 µM (active) |
| O=c1cccc2n1CC1CNC[C@H]2C1 | 100% (inactive) | – |
| C[C@@H]1O[C@@H](O[C@@H]2C=C3CC[C@@H]4[C@@H](CC[C@]5(C)[C@H](c6ccc(=O)oc6)CC[C@@]45O)[C@@]3(C)CC2)[C@H](O)[C@H](O)[C@H]1O | – | 0.0418 µM (active) |
| CC(C)(O)C=CC(=O)[C@](C)(O)[C@H]1[C@H](O)C[C@]2(C)[C@@H]3CC=C4[C@@H](C=C(O)C(=O)C4(C)C)[C@]3(C)C(=O)C[C@@]12C | – | 0.59 µM (active) |
| Cc1ccccc1-n1c(Cn2ncc3c(N)ncnc32)nc2cccc(C)c2c1=O | – | 10.5 µM (active) |
| Cc1[nH]nc2ccc(-c3cncc(OC[C@@H](N)Cc4c[nH]c5ccccc45)c3)cc12 | – | 0.209 µM (active) |
| Clc1ccccc1C(c1ccccc1)(c1ccccc1)n1cccn1 | – | 1.05 µM (active) |
| C#C[C@]1(O)C=C[C@@H]2[C@@H]3CCC4=CC(=O)CC[C@@H]4[C@H]3CC[C@@]21CC | 114% (inactive) | – |
| CN(C)[C@@H]1C(=O)C(C(N)=O)=C(O)[C@@]2(O)C(=O)C3=C(O)c4c(O)cccc4[C@@](C)(O)[C@H]3[C@H](O)[C@@H]12 | 121% (inactive) | – |
| C[C@]12CC[C@H]3[C@@H](CCC4=CC(=O)CC[C@@]43C)[C@H]1CC[C@H]2OC(=O)CCC1CCCC1 | 109% (inactive) | – |

| SMILES | viability (percent of control) | Potency |
| --- | --- | --- |
| CC(=Cc1csc(C)n1)[C@@H]1C[C@H]2O[C@]2(C)CCC[C@H](C)[C@@H](O)[C@@H](C)C(=O)C(C)(C)[C@@H](O)CC(=O)O1 | 13.2% (inactive) | – |
| COCC1(CO)C(=O)C2CCN1CC2 (stereo not given) | – | 2.09 µM (active) |
| O=C(N[C@H]1CN2CCC1CC2)c1ccc(Cl)cc1 | – | 8.33 µM (active) |
| C[C@@H]1[C@H](O)[C@@H](C)C=CC=CCCC=CC=CC=CC=C[C@H](O[C@H]2O[C@@H](C)[C@H](O)[C@@H](N)[C@@H]2O)CC2O[C@](O)(C[C@@H](O)[C@H](O)CC[C@@H](O)C[C@@H](O)C[C@@H](O)CC(=O)O[C@H]1C)C[C@H](O)[C@H]2C(=O)O | 124% (inactive) | – |
| CCOP(=O)(OCC)C(C)NC(=O)N(CCCl)N=O (stereo not given) | 137% (inactive) | – |
| CCC(=O)OC1CCC2C3CCC4=CC(=O)CC[C@@]4(C)C3CC[C@]12C (stereo not given in full) | 126% (inactive) | – |
| CC[C@@]1(O)C(=O)OCc2c1cc1n(c2=O)Cc2cc3ccccc3nc2-1 | – | 0.0132 µM (active) |
| CC1=C(O)C(=O)C=C2C1=CC=C1[C@@]2(C)CC[C@@]2(C)[C@@H]3C[C@](C)(C(=O)O)CC[C@]3(C)CC[C@]12C | – | 1.32 µM (active) |
| CC(C)(C)[C@]1(O)C[C@@H]2OC(=O)C[C@@]23C(=O)O[C@@H]2OC(=O)[C@H](O)C213 (stereo not given in full) | 116% (inactive) | – |
| O=C(Nc1ccncc1)C(=O)c1cn(Cc2ccc(Cl)cc2)c2ccccc12 | – | 0.0935 µM (active) |
| O=[N+]([O-])c1ncc[nH]1 | 109% (inactive) | – |
| COc1cc2cc(c1Cl)N(C)C(=O)C[C@H](OC(=O)C(C)C)[C@]1(C)O[C@H]1[C@H](C)[C@@H]1C[C@@](O)(NC(=O)O1)[C@H](OC)C=CC=C(C)C2 | 15.5% (inactive) | – |
| CC(=Cc1csc(C)n1)[C@@H]1C[C@H]2O[C@@H]2CCC[C@H](C)[C@@H](O)[C@@H](C)C(=O)C(C)(C)[C@@H](O)CC(=O)O1 | 15.6% (inactive) | – |
| CC(=O)O[C@@]12CO[C@H]1C[C@H](O)[C@@]1(C)C(=O)[C@H](O)C3=C(C)[C@@H](O)C[C@@](O)([C@@H](OC(=O)c4ccccc4)[C@@H]21)C3(C)C | – | 2.35 µM (active) |
| CC(C)[C@]12O[C@@H]1[C@@H]1O[C@]13[C@]1(O[C@H]1C[C@@H]1C4=C(CC[C@@]13C)C(=O)OC4)[C@H]2O | 1.49% (inactive) | – |
| C[C@H]1CCCC=CC2C[C@H](O)C[C@@H]2[C@H](O)C=CC(=O)O1 (stereo not given in full) | 3.37% (inactive) | – |
| COC1=C[C@@H]2[C@@H]3Cc4ccc(OC)c(O)c4[C@]2(CCN3C)CC1=O | – | 4.69 µM (active) |
| COc1cccc2c1[C@]13CCN(CC4CC4)[C@H](C2)[C@]1(OC)CCC(=O)C3 | 129% (inactive) | – |
| C[C@]12CC[C@H](O)CC1=CC[C@H]1[C@H]3CCC(=O)[C@@]3(C)CC[C@@H]12 | – | 4.18 µM (active) |
| O=c1[nH]c2ccc(Cl)cc2c(N[C@@H]2CN3CCC2CC3)c1-c1nc2ccccc2[nH]1 | – | 1.66 µM (active) |
